mHTT-CaM PPI inh: mutant huntingtin-calmodulin interaction inhibitors – biochemical, AlphaScreen, primary screen; AlphaScreen His-mHTT/GST-CaM binding, luminescence; actives 3.6% (n = 190,000); inhibition, % at 15 µM; AID 1671202, 2021
Target sequence (P42858 whole entry, looked up, change not shown): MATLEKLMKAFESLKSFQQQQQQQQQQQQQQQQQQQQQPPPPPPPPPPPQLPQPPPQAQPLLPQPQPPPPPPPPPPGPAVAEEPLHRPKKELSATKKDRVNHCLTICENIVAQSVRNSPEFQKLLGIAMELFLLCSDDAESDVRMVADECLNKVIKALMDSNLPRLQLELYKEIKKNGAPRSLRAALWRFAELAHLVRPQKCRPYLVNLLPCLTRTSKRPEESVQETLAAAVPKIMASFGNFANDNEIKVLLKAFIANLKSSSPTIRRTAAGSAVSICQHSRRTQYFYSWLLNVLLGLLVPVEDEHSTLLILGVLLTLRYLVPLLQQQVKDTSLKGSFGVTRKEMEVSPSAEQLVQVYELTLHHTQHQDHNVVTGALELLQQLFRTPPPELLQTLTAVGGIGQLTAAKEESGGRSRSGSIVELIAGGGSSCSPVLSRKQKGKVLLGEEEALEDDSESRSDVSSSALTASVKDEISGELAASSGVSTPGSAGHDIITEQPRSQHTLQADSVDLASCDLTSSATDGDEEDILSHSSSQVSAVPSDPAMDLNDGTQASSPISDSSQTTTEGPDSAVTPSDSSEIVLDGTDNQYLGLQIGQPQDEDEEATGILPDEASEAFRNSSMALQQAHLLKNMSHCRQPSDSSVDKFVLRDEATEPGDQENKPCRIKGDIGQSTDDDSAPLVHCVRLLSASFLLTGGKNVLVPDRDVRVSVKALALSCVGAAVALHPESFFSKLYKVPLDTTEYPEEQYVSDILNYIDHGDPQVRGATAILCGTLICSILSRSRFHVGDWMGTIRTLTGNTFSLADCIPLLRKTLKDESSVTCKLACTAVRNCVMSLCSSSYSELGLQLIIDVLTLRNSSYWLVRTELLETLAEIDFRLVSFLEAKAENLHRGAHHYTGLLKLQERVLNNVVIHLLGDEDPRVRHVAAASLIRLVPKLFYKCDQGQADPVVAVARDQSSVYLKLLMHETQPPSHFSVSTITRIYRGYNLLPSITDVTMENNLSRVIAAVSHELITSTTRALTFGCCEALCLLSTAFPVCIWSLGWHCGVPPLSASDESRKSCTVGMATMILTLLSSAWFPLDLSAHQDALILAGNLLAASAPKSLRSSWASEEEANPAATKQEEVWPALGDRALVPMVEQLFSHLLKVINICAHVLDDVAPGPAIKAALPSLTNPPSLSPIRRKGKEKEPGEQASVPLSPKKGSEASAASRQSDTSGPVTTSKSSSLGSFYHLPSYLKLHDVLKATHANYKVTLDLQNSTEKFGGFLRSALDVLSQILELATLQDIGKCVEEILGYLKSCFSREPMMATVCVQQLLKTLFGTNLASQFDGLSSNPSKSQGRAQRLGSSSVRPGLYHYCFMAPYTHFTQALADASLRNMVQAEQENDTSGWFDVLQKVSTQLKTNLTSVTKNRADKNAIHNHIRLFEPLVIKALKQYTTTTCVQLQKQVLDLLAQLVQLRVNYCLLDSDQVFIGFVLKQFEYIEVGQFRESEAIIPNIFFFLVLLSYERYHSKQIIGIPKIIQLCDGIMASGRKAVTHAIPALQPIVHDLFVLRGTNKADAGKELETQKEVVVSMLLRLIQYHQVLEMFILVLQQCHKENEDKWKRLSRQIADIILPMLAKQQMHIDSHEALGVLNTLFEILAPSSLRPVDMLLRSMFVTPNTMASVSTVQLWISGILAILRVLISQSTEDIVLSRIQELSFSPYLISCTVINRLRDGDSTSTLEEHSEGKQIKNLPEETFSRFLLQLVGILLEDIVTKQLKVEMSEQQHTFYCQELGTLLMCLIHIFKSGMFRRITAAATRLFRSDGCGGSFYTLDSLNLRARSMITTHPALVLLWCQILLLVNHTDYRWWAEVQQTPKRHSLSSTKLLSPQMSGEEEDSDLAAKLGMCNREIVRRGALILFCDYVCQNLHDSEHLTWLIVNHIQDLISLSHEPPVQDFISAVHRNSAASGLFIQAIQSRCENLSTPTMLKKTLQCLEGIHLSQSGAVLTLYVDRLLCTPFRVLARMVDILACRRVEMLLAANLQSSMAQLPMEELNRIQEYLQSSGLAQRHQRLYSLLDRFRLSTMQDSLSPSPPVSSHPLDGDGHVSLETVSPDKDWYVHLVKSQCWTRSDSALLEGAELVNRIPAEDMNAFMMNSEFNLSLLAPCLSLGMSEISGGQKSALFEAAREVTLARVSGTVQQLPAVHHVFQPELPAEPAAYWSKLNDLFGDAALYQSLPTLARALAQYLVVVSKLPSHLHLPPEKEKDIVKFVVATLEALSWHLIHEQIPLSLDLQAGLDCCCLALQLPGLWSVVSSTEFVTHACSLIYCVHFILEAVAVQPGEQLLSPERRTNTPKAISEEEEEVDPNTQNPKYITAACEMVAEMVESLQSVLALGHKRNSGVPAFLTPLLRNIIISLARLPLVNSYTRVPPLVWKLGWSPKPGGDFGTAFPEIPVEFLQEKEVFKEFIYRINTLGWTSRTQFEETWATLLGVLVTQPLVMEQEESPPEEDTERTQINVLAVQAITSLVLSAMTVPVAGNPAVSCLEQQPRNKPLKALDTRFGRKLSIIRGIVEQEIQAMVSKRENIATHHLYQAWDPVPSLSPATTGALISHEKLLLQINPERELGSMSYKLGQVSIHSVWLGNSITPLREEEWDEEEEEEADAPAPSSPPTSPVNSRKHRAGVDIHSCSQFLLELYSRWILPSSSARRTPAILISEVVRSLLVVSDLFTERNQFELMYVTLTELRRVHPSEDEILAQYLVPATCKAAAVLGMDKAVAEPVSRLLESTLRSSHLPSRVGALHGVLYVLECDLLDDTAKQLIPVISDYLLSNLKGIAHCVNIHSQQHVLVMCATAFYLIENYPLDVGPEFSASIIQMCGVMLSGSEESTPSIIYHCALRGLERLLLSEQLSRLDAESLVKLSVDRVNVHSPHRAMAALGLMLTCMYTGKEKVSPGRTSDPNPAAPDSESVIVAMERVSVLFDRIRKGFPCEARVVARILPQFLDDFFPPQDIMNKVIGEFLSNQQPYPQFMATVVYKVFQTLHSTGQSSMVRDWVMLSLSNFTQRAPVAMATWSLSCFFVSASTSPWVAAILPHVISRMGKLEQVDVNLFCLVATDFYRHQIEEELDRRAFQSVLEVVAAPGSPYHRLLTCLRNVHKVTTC
Pf apPOL block: Pf-apPOL inhibitors, biochemical, fluorescence; Recombinant Pf-apPOL, molecular beacon fluorescence, 1.5 h; Plasmodium falciparum apicoplast DNA polymerase (apPOL); actives 0.25% (n = 210,000); inhibition, % at 10 µM
A number is an active result; i = inactive; nt = not tested or not shown. Hits are enriched below; roughly 3.5% of the tested compounds scored in any of these assays. No stated cut-off is given here; in the data, active means inhibition above about 50%; inactive means the rest.

SMILES | mHTT-CaM PPI inh | Pf apPOL block
O=[N+]([O-])c1c(Cl)cc(O)c2c1C1C=CCC1C(c1ccc(Br)cc1)N2 (stereo not drawn) | 98 | i
CN(C)c1ccc(Nc2cc(N3CCOCC3)c3noc4c3c2C(=O)c2ccccc2-4)cc1 | i | i
CCC(NC(=O)c1cn2c(n1)CCCC2)c1cccs1 (stereo not drawn) | i | i
COc1ccc(-c2nnc(N3CCC(C(=O)NCc4ccc(Cl)cc4)CC3)o2)cc1 | i | i
Cc1ccccc1OCC(=O)N1N=C(c2cccc(Br)c2)CC1(O)C(F)(F)F (stereo not drawn) | 99 | i
CC1(C)CC(CCN(Cc2ccccc2)C(=O)c2ccco2)(c2ccccc2)CCO1 (stereo not drawn) | i | i
Oc1ccc2nc(-c3ccccc3)[nH]c2c1 | i | i
COc1ccc(C=C2Oc3c(ccc4c3CN(Cc3ccncc3)CO4)C2=O)c(OC)c1OC | i | i
O=C(O)c1cccc(NC2=CC(=NS(=O)(=O)c3ccc(F)cc3)c3ccccc3C2=O)c1 | i | i
Cc1ccc(-n2nc(C)c3sc(N4CCCN(C(=O)c5ccccc5)CC4)nc32)cc1 | i | i
COc1ccc(C(=O)c2ccco2)cc1 | i | 56
O=C1c2ccccc2NC(c2ccccc2Cl)N1c1ccc(F)cc1 (stereo not drawn) | i | i
COc1ccccc1C(=O)Oc1cc(C)[nH]c(=O)c1[N+](=O)[O-] | i | i
COc1cc(CN2CCc3nc(Nc4ccc(F)cc4)ncc3C2)ccc1OC(C)C | 95 | i
Cc1ccc(N2NC(=O)/C(=C\c3ccc(Cl)cc3)C2=O)cc1Cl | i | i
CCOc1ccc(NCC(O)Cn2c(C)c(C)c3ccccc32)cc1 (stereo not drawn) | 84 | i
CCOc1ccccc1NC(=O)c1c(NCc2ccccn2)sc2c1CCC(C)C2 (stereo not drawn) | i | i
CC(=O)N1CCN(CC(=O)N2N=C(c3ccc(C)c(C)c3)CC2c2ccccc2)CC1 (stereo not drawn) | i | i
CCN1CCn2cc(C(=O)N3CCN(c4ccc(Cl)cc4)CC3)nc2C1 | i | i
COc1nc(C)nc(N=CNO)n1 | nt | i
COc1ccc(OC)c(CNc2ccc(F)c(Cl)c2)c1 | i | i
COc1ccc(Cl)cc1N(CC(=O)NCc1ccco1)S(=O)(=O)c1ccccc1 | i | i
Cc1nnc(NC(=O)c2coc(NC(=O)c3ccco3)n2)s1 | i | i
Cc1ccc(C(=O)NCc2ccc([N+](=O)[O-])cc2)cc1 | i | i
Cc1ccc2[nH]c3c(cc(NCCCO)c4c(=O)c5ccccc5c(=O)c43)oc2c1 | 60 | i
SMILES | mHTT-CaM PPI inh | Pf apPOL block
CCN(CC)C(=O)c1cc2c(s1)CCC(C(=O)NCc1ccc3c(c1)OCO3)C2 (stereo not drawn) | i | i
O=C1c2ccccc2-c2onc3ccc(N4CCOCC4)c1c23 | i | i
Cc1ccc(C(=O)N2CC(=O)Nc3ccc(F)cc3C2c2ccc(F)cc2)cc1C (stereo not drawn) | i | i
c1ccc(C(c2c[nH]c3ccccc23)c2c[nH]c3ccccc23)nc1 | 74 | i
Nc1ccc(Nc2nc(-c3ccccc3)cs2)cc1 | 97 | i
CCOC(=O)N1CCC2(CC1)N=C(c1cc(Cl)ccc1O)CC(c1ccccc1)N2 (stereo not drawn) | i | i
O=C(Cc1csc(NC(=O)c2cnccn2)n1)Nc1cccc(C(F)(F)F)c1 | 84 | i
O=C1OC(c2ccc(Cl)cc2)=C/C1=C/c1ccc(-c2ccccc2C(=O)O)o1 | 56 | i
C=CCOC(=O)COc1ccc2c(=O)c(-c3ccc(Br)cc3)c(C(=O)OCC)oc2c1 | i | i
N#CC1=C(N)OC2=C(C(=O)CCC2)C1c1ccccc1 (stereo not drawn) | i | i
COC(=O)c1ccc(NC(=O)Cc2csc(NC(=O)c3ncccn3)n2)cc1 | 98 | i
Cc1nc(-c2ccncc2)nc2c1CCC(=O)N2Cc1ccncc1 | i | i
COC(=O)Oc1cc2oc(=O)sc2cc1Cl | i | i
O=C(NCc1ccco1)C1CCN(Cc2cc3ccccc3n2Cc2ccccc2)CC1 | 73.2 | i
Cc1cc(C)c(C)c(S(=O)(=O)N2CCC(c3c[nH]c4c(C)cccc34)CC2)c1C | 50 | i
O=C(C[n+]1ccc2ccccc2c1)c1cc2ccccc2oc1=O | 85 | i
Cc1ccc(NC(=O)C2CCCN(C(=O)c3cccc(C)c3)C2)cc1 (stereo not drawn) | i | i
Cc1ccccc1CNc1ccc2cn[nH]c2c1 | 62.0 | i
O=C(Nc1ncccc1Cl)c1cccc(F)c1 | i | i
Cc1cccc(C(=O)Nc2c3c(nn2-c2ccccc2C)CSC3)c1 | 58 | i
CC[C@@H]1C(c2cccc(Cl)c2)=NN(c2ccccc2)[C@H]1C(=O)N1CCOC1=O | i | i

Bioassay records deposited in PubChem BioAssay by University of Kansas High Throughput Screening Laboratory.
